In PubChem BioAssay:
Inconclusive results are not listed. Values without a mark were called inactive.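 Rule for the calls, unless noted: active = viability at or below 27.92% in each of two runs, the all-compound median minus 4 SD; inconclusive = no clear call, values can overlap the other calls; inactive = the rest.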

Test: viability of HCT116 without oncogenic beta-catenin – human colon tumor cells, pilot screen (AID 823;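 active = cell viability at or below a set limit in both duplicate runs, the limit being the all-compound median minus 4 SD, cut at about 23% in these data, passing the limit was not always enough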;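 note: 0% = wells killed by 20 µM Hyamine and 100% = untreated DMSO cell wells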)
Conditions: HCT116 beta-catenin knockout viability, CellTiter-Glo, 60 h; at 10 µM; hits give low values

SMILES	viability [%]
CC1(C)CC(=O)C(C=NCCN2CCN(C(=O)CC3CCCC3)CC2)=C(O)C1	96.9
COC(=O)c1c(N2C(=O)CCC2=O)sc2c1CCCC2	102
CC1(C)Cc2ccccc2-c2nc(NCCCO)n(-c3ccccc3)c(=O)c21	97.7
CN(Cc1ccccc1)c1nnc(N)s1	105
CC(=O)Nc1ccc(-c2cc(NC(C)=O)n(-c3ccccc3)n2)cc1	104
COc1ccc(C2C(C(=O)Nc3cc(C)on3)c3ccccc3C(=O)N2C)cc1OC (configuration not stated)	102
CC(=O)Nc1ccc(S(=O)(=O)NCCc2cc3c(C)ccc(C)c3[nH]c2=O)cc1	98.2

Test: viability of PTEN-null HCT116 cells – cell-based, HCT116 clonal line, CellTiter-Glo, pilot screen (AID 824);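 note: 0% = 20 µM Hyamine control and 100% = vehicle cell control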
Conditions: HCT116 PTEN-deleted viability, 60 h, at 10 µM, hits give low values

SMILES	viability [%]
CCOC(=O)c1cc(-c2ccc(C)o2)nn1CCC#N	102
Cc1cc(C)cc(N(CC(=O)NCc2ccco2)S(=O)(=O)c2c(C)noc2C)c1	84.5
COc1ccc(OCCSc2ncnc3nc[nH]c23)cc1	81.3
Cc1sc2ncnc(Sc3nnc4sc5ccccc5n34)c2c1C	65.2
CC(=O)Nc1nc2n(n1)C(c1ccccc1)C=C(c1ccccc1)N2 (configuration not stated)	106
O=C(c1ccc(CS(=O)(=O)c2ccc(Br)cc2)o1)N1CCN(c2ncccn2)CC1	96
CC(=O)c1cccc(NC(=O)c2cc(C(C)C)on2)c1	97.7
Cc1ccccc1-c1noc(-c2cccs2)n1	90.4
COc1ccc(OC)c(S(=O)(=O)Nc2ccc(OCC(=O)O)cc2)c1	91.1
CC(=O)Nc1ccc(S(=O)(=O)Nc2cccc(C(=O)NC(C)(C)C)c2)cc1	88.2
CCOC(=O)N1CCN(CC(=O)Nc2cc(OCC)ccc2OCC)CC1	93.8
Cc1cc(C)cc(OCC(=O)Nc2cccc(-c3nc4ncccc4o3)c2)c1	59.7
Oc1ccc(-c2nc3cnccn3c2Nc2ccc3c(c2)OCCO3)cc1	83.8
CCOC(=O)c1ccc(N2C(=O)CC(C3CCCO3)C2=O)cc1 (configuration not stated)	94.3
CC(=O)N1CCc2cc(S(=O)(=O)Nc3ccccc3N3CCN(C)CC3)ccc21	85.8
CC(=O)c1cccc(NC(=O)C2CCN(S(=O)(=O)c3ccc(F)cc3)CC2)c1	93.5
CCc1nnc(NC(=O)CSc2nnc(Cc3cccn3C)n2C)s1	96
CCNc1cc2oc(=O)c(CN3CCOCC3)c(C)c2cc1C	94.5
COc1ccc(N=C(N(C)C)P(=O)(N(C)C)N(C)C)cc1	98.4
COC(=O)c1ccc2c(c1)N(C)CCS2	93.9

SMILES	viability [%]
O=C(CSc1nnc(COc2ccccc2)o1)Nc1nccs1	96.4
COC(=O)c1ccccc1NC(=O)Nc1nnc(N2CCCCC2C)s1 (configuration not stated)	49.8
Cc1csc(NC(=O)CSc2nnc(Cn3c(=O)sc4ccccc43)n2-c2ccccc2)n1	96.8
CC(C)(C)OC(=O)N1CCC(C(N)=O)CC1	104
C=CCSc1nnc2c(n1)OC(c1cccnc1)Nc1ccccc1-2 (configuration not stated)	88
CN(C)/C=N/c1c(C#N)cnn1-c1ccccc1	96.6
COc1ccccc1CCNC(=O)c1cnn2c(C(F)F)cc(C)nc12	97.7
COc1ccc(N2C(=O)CCC(C(=O)N3CCC(C(N)=O)CC3)C2c2ccc(F)cc2)cc1 (configuration not stated)	102
O=C(c1cc(C2CC2)on1)N1CCOCC1	98.7
Clc1ccc(-c2nnn(Cc3nc4ccccc4s3)n2)cc1	96.6
CC(C)C(=O)Nc1ccc2c(c1)C(=O)N(CCC(=O)O)C2=O	100
COc1ccc(N(CC(=O)NCc2ccccc2OC)S(=O)(=O)c2c(C)nn(C)c2C)cc1	95.6
O=C(c1cncc(Br)c1)N1CCN(c2ccc(N3CCOCC3)nn2)CC1	98.5
CC1(C)CC(=O)C(C=NCCN2CCN(C(=O)CC3CCCC3)CC2)=C(O)C1	95.2
COC(=O)c1c(N2C(=O)CCC2=O)sc2c1CCCC2	93.4
CC1(C)Cc2ccccc2-c2nc(NCCCO)n(-c3ccccc3)c(=O)c21	91.3
CN(Cc1ccccc1)c1nnc(N)s1	102
CC(=O)Nc1ccc(-c2cc(NC(C)=O)n(-c3ccccc3)n2)cc1	91.7
COc1ccc(C2C(C(=O)Nc3cc(C)on3)c3ccccc3C(=O)N2C)cc1OC (configuration not stated)	99.4
CC(=O)Nc1ccc(S(=O)(=O)NCCc2cc3c(C)ccc(C)c3[nH]c2=O)cc1	94.2
